Active and inactive are the calls of the source. Rule for the calls: active = hit-call score of the fitted dose curve at least 0.9, where 1 is the maximum; inactive = score below 0.9.
What was measured:
Settings in all cases: mRNA level, 48 h; actives raise or lower the signal
[1] = read-out: CYP4A11 (gene 1579); experiment: LTEA_HepaRG_CYP4A11: Life Technologies and Expression Analysis (LTEA) Assay for CYP4A11 using HepaRG (AID 2283486)
Method in brief: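 Readout is CYP4A11 mRNA induction or suppression (qRT-PCR, ACTB/GAPDH/POLR2A normalization) in human HepaRG cells after 48 h chemical treatment, concentrations to 100 uM in 0.5% DMSO, fitted bidirectionally against vehicle.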

[2] = read-out: Cytochrome P450 3A4 (Homo sapiens) (UniProt P08684); experiment: LTEA_HepaRG_CYP3A4: Life Technologies and Expression Analysis (LTEA) Assay for CYP3A4 using HepaRG (AID 2283487)
Method in brief: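 CYP3A4 transcript measured by TaqMan qRT-PCR and normalized to three housekeeping genes after 48 h chemical exposure of human HepaRG cells. Top concentration 100 uM, half-log steps, 0.5% DMSO vehicle; gain or loss fitted against DMSO baseline.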

[3] = read-out: DNA damage-inducible transcript 3 (DDIT3), DDIT3 (gene 1649); experiment: LTEA_HepaRG_DDIT3: Life Technologies and Expression Analysis (LTEA) Assay for DNA damage-inducible transcript 3 (DDIT3) using HepaRG (AID 2283488)
Method in brief: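 DDIT3 transcript was quantified by qRT-PCR with ACTB/GAPDH/POLR2A normalization after 48 h chemical treatment of differentiated HepaRG cells in 0.5% DMSO. Dosing was eight-point, half-log, top 100 uM, duplicate wells. Curves fitted bidirectionally versus DMSO.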

[4] = read-out: Pro-epidermal growth factor (Homo sapiens) (UniProt P01133); experiment: LTEA_HepaRG_EGF: Life Technologies and Expression Analysis (LTEA) Assay for Epidermal growth factor (EGF) using HepaRG (AID 2283489)
Method in brief: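 EGF expression changes in human HepaRG cells are scored by bidirectional fitting relative to 0.5% DMSO controls. Chemicals are tested at eight half-log concentrations up to 100 uM for 48 h in serum-free induction medium.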

[5] = read-out: Early growth response protein 1 (EGR1) transcription factor, EGR1 (gene 1958); experiment: LTEA_HepaRG_EGR1: Life Technologies and Expression Analysis (LTEA) Assay for Early growth response protein 1 (EGR1) transcription factor using HepaRG (AID 2283490)
Method in brief: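 EGR1 expression change in human HepaRG after 48 h chemical exposure, assessed by housekeeping-normalized qRT-PCR; concentration-response up to 100 uM, fitted in both directions against DMSO controls.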

[6] = read-out: Ezrin (EZR), EZR (gene 7430); experiment: LTEA_HepaRG_EZR: Life Technologies and Expression Analysis (LTEA) Assay for Ezrin (EZR) using HepaRG (AID 2283491)
Method in brief: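 HepaRG, 48 h chemical exposure, 8-pt half-log series from 100 uM, 0.5% DMSO vehicle, duplicates. Read-out: EZR mRNA by TaqMan qRT-PCR (Fluidigm array), housekeeping-normalized; bidirectional curve fit vs DMSO baseline.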

[7] = read-out: CYP3A5 (gene 1577); experiment: LTEA_HepaRG_CYP3A5: Life Technologies and Expression Analysis (LTEA) Assay for CYP3A5 using HepaRG (AID 2283493)
Method in brief: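 mRNA levels were quantified by qRT-PCR on Fluidigm arrays and normalized to three housekeeping genes. Differentiated HepaRG cells received 48 h exposure (top 100 uM, half-log steps, 0.5% DMSO vehicle, duplicate); bidirectional fitting versus DMSO.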

[8] = read-out: Fatty Acid-Binding Protein 1 (FABP1), FABP1 (gene 2168); experiment: LTEA_HepaRG_FABP1: Life Technologies and Expression Analysis (LTEA) Assay for Fatty Acid-Binding Protein 1 (FABP1) using HepaRG (AID 2283494)
Method in brief: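 Values reflect bidirectional concentration-response fitting of FABP1 mRNA change against 0.5% DMSO controls. Human HepaRG cultures received eight half-log doses (top 100 uM) for 48 h; expression quantified by TaqMan qRT-PCR with housekeeping-gene normalization.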

[9] = read-out: Cytochrome P450 4A22 (Homo sapiens) (UniProt Q5TCH4); experiment: LTEA_HepaRG_CYP4A22: Life Technologies and Expression Analysis (LTEA) Assay for Cytochrome P450 4A22 (CYP4A22) using HepaRG (AID 2283495)
Method in brief: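 Cryopreserved HepaRG cells, plated and cultured 48 h, then switched to serum-free induction medium and treated 48 h (duplicates, up to 100 uM, half-log steps, 0.5% DMSO). Expression change of CYP4A22 was fitted bidirectionally against vehicle.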

[10] = read-out: Cytochrome P450 7A1 (Homo sapiens) (UniProt P22680); experiment: LTEA_HepaRG_CYP7A1: Life Technologies and Expression Analysis (LTEA) Assay for Cytochrome P450 7A1 (CYP7A1) using HepaRG (AID 2283496)
Method in brief: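 HepaRG, 48 h exposure, 8-pt half-log series from 100 uM, 0.5% DMSO vehicle, duplicates. Readout: TaqMan qRT-PCR mRNA vs three housekeeping genes; bidirectional curve fit against DMSO baseline.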

[11] = read-out: Glutathione S-Transferase (GSTA2), GSTA2 (gene 2939); experiment: LTEA_HepaRG_GSTA2: Life Technologies and Expression Analysis (LTEA) Assay for Glutathione S-Transferase (GSTA2) using HepaRG (AID 2283497)
Method in brief: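 Oxidative-stress marker GSTA2 is quantified by TaqMan qRT-PCR in HepaRG cultures treated 48 h across an eight-point range to 100 uM. Expression is normalized to endogenous controls and compared with 0.5% DMSO vehicle.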

[12] = read-out: Glutamate-cysteine ligase catalytic (GCLC), GCLC (gene 2729); experiment: LTEA_HepaRG_GCLC: Life Technologies and Expression Analysis (LTEA) Assay for Glutamate-cysteine ligase catalytic (GCLC) using HepaRG (AID 2283498)
Method in brief: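 Oxidative-stress marker GCLC is measured as mRNA change in human HepaRG liver cells after 48 h chemical treatment in 0.5% DMSO, eight concentrations from 100 uM. Activity is fitted bidirectionally against vehicle.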

[13] = read-out: Glutamate-cysteine ligase regulatory (GCLM), GCLM (gene 2730); experiment: LTEA_HepaRG_GCLM: Life Technologies and Expression Analysis (LTEA) Assay for Glutamate-cysteine ligase regulatory (GCLM) using HepaRG (AID 2283500)
Method in brief: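 GCLM expression quantified by qRT-PCR, normalized to three housekeeping genes, after 48 h chemical treatment of HepaRG cells in duplicate at 8 concentrations (top 100 uM, half-log steps, 0.5% DMSO). Changes fitted both directions against vehicle.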

[14] = read-out: Glutathione S-transferase M3 (GSTM3), GSTM3 (gene 2947); experiment: LTEA_HepaRG_GSTM3: Life Technologies and Expression Analysis (LTEA) Assay for Glutathione S-transferase M3 (GSTM3) using HepaRG (AID 2283501)
Method in brief: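 Changes in GSTM3 expression, an oxidative-stress marker, were scored by bidirectional curve fitting against 0.5% DMSO vehicle. Human HepaRG cultures received chemicals for 48 h in duplicate, highest concentration 100 uM with half-log dilutions.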

[15] = read-out: Hypoxia-inducible factor 1-alpha (Homo sapiens) (UniProt Q16665); experiment: LTEA_HepaRG_HIF1A: Life Technologies and Expression Analysis (LTEA) Assay for Hypoxia-inducible factor 1 (HIF1A) Trancription factor using HepaRG (AID 2283503)
Method in brief: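 HIF1A transcript level read by qRT-PCR (ACTB, GAPDH, POLR2A normalization) after 48 h chemical exposure of HepaRG cultures. Eight half-log concentrations, top 100 uM, 0.5% DMSO vehicle, duplicates; bidirectional curve fit against DMSO baseline.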

[16] = read-out: 3-Hydroxy-3-Methylglutaryl-CoA Synthase 2 (HMGCS2), HMGCS2 (gene 3158); experiment: LTEA_HepaRG_HMGCS2: Life Technologies and Expression Analysis (LTEA) Assay for 3-Hydroxy-3-Methylglutaryl-CoA Synthase 2 (HMGCS2) using HepaRG (AID 2283504)
Method in brief: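 Expression of HMGCS2 in human HepaRG liver cells is measured by qRT-PCR 48 h after dosing (highest 100 uM, half-log series, 0.5% DMSO). Values come from bidirectional concentration-response fitting with DMSO as baseline.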

[17] = read-out: HGF (gene 3082); experiment: LTEA_HepaRG_HGF: Life Technologies and Expression Analysis (LTEA) Assay for Hepatocyte Growth Facto (HGF) using HepaRG (AID 2283505)
Method in brief: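 Gain or loss of HGF mRNA in human HepaRG liver cells after 48 h chemical exposure; eight concentrations up to 100 uM with 0.5% DMSO vehicle, quantified by TaqMan qRT-PCR.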

[18] = read-out: Heat shock 70 kDa protein 1 (HSPA1A), gene 3303; experiment: LTEA_HepaRG_HSPA1A: Life Technologies and Expression Analysis (LTEA) Assay for Heat shock 70 kDa protein 1 (HSPA1A) using HepaRG (AID 2283502)
Method in brief: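 HSPA1A expression measured by qRT-PCR with ACTB/GAPDH/POLR2A normalization; curves fitted in both directions relative to DMSO vehicle. Exposure: 48 h in HepaRG cells, duplicate 8-point half-log series from 100 uM, 0.5% DMSO, serum-free induction medium.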

[19] = read-out: Cytochrome P450 3A7 (Homo sapiens) (UniProt P24462); experiment: LTEA_HepaRG_CYP3A7: Life Technologies and Expression Analysis (LTEA) Assay for CYP3A7 using HepaRG (AID 2283492)
Method in brief: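 Cells were thawed, plated, cultured 48 h, then treated for a further 48 h with chemicals (eight-point half-log series from 100 uM, 0.5% DMSO). RNA was isolated and CYP3A7 expression quantified by qRT-PCR normalised to ACTB, GAPDH and POLR2A.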

[20] = read-out: growth arrest and DNA damage 45 (GADD45G), GADD45G (gene 10912); experiment: LTEA_HepaRG_GADD45G: Life Technologies and Expression Analysis (LTEA) Assay for growth arrest and DNA damage 45 (GADD45G) using HepaRG (AID 2283499)
Method in brief: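 Human hepatic HepaRG line treated 48 h with chemicals (eight concentrations, half-log steps from 100 uM); transcript induction or repression of GADD45G scored by qRT-PCR versus DMSO vehicle.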

Measured: AC50

Sequence of Hypoxia-inducible factor 1-alpha (Homo sapiens) (Q16665 whole entry, looked up): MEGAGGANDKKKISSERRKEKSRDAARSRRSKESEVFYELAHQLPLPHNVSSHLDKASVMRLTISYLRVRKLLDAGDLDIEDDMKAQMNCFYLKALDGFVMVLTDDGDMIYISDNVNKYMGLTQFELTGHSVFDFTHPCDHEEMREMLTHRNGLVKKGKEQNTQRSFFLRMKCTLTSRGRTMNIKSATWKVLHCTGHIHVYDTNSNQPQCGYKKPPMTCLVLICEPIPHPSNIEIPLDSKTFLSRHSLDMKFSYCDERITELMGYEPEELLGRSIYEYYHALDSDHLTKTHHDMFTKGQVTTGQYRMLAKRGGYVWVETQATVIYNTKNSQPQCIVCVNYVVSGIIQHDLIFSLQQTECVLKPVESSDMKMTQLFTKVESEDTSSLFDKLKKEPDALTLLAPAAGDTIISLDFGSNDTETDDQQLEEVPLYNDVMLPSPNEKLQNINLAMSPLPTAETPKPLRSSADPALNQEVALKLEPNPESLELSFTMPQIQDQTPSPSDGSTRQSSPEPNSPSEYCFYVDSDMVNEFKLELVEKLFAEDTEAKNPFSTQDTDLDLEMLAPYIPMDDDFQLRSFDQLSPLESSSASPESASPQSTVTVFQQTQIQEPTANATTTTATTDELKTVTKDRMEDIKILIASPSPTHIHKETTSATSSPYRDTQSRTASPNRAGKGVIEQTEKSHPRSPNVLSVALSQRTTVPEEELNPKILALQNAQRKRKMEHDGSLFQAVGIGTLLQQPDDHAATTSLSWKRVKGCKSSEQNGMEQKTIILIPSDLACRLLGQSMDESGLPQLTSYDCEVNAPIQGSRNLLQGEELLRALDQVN
Sequence of Cytochrome P450 3A4 (Homo sapiens) (P08684 whole entry, looked up): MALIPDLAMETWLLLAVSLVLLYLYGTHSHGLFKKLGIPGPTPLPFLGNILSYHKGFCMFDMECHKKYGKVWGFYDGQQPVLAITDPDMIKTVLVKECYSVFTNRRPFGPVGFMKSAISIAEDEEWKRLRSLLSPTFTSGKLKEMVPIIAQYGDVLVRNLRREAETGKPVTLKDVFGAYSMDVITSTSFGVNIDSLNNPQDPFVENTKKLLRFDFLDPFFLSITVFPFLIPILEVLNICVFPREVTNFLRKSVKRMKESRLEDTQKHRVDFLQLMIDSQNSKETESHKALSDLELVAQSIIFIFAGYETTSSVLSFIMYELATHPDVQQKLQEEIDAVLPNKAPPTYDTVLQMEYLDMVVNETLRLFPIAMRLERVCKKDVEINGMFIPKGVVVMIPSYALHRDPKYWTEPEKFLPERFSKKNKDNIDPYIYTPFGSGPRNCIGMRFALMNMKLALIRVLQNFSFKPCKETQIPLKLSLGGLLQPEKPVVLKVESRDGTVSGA
Sequence of Cytochrome P450 3A7 (Homo sapiens) (P24462 whole entry, looked up): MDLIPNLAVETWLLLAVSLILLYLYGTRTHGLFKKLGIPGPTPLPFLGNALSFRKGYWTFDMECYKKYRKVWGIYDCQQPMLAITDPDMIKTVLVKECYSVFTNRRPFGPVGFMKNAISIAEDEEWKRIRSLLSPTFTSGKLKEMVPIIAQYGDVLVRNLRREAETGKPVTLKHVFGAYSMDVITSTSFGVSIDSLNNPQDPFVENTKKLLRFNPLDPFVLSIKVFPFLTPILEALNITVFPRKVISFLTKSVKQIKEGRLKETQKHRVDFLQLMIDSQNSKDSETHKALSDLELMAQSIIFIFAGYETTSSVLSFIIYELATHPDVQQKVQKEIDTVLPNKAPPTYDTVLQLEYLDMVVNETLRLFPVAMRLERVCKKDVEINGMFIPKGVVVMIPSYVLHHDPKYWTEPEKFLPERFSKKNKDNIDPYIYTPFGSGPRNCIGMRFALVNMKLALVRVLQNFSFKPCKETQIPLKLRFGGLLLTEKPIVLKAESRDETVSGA

Nc1nc(=S)c2[nH]cnc2[nH]1
inactive: [4] | [7] | [13] | [14] | [15] | [17]
active: [1] 6.3 µM | [2] 27.6 µM | [3] 8.69 µM | [5] 7.2 µM | [6] 0.586 µM | [8] 9.73 µM | [9] 7.06 µM | [10] 10.2 µM | [11] 7.68 µM | [12] 15.3 µM | [16] 7.48 µM

Cc1c(C)c2c(c(C)c1O)CCC(C)(COc1ccc(CC3SC(=O)NC3=O)cc1)O2 (stereo not given)
active: [1] 27.5 µM | [5] 88.3 µM | [7] 15.8 µM | [9] 25.8 µM | [10] 92.7 µM | [11] 23.2 µM | [12] 93.6 µM | [18] 50 µM | [15] 66.8 µM
inactive: [3] | [4] | [6] | [13] | [14] | [16] | [17]

O=[Si]=O
not listed: [4] | [8] | [9] | [10] | [18] | [20]
inactive: all other assays above

CCc1nc(N)nc(N)c1-c1ccc(Cl)cc1
active: [1] 64.2 µM | [3] 77.8 µM | [9] 60.7 µM | [10] 2.6 µM | [11] 41.8 µM | [20] 78.1 µM | [16] 68.8 µM | [17] 50 µM
not listed: [2] | [15]
inactive: all other assays above

— PubChem BioAssay (EPA / NIEHS)
